Test [1] can be described thus: Natriuretic polypeptide receptor (hNpr1) antagonism - Pilot counterscreen GloSensor control cell line (AID 1347045; calls by dose curve). To be noted: HEK293 cGMP GloSensor cells, SNP-stimulated luminescence, 20 min; series mostly up to 38.3 µM. In short, it runs like this:
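Luminescence was read before and 20 min after adding 50 uM SNP, which stimulates soluble guanylyl cyclase. The HEK293 cells expressing the GloSensor cGMP sensor had been preloaded with 2% reagent for 2 h and treated with compound.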
Background: A counterscreen serves to expose hits that act by an unwanted route or on another target.

The target in test [2] is Atrial natriuretic peptide receptor 1 (Homo sapiens) (UniProt P16066). In words: Natriuretic polypeptide receptor (hNpr1) antagonism - Pilot screen (AID 1347049; calls by dose curve;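 further: agonist-evoked cGMP luminescence read 20 min after hNppA addition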). The note with it: hNpr1 cells, antagonist mode cGMP read-out; series mostly up to 57.5 µM. An outline of the steps:
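HEK293 cells expressing hNpr1 and GloSensor cGMP luciferase, 1500/well, loaded with 2% GloSensor reagent 2 h, compound 30 min at room temperature; luminescence read before and 20 min after 0.1 nM hNppA stimulation.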

The target in test [3] is Atrial natriuretic peptide receptor 2 (Homo sapiens) (UniProt P20594). In words: Natriuretic polypeptide receptor (hNpr2) antagonism - Pilot subtype selectivity assay (AID 1347050; calls by dose curve). The note with it: NPR2-expressing cells, cGMP antagonist-mode read-out; series mostly up to 38.3 µM. In short, it runs like this: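 HEK293 cells expressing hNpr2 and a GloSensor cGMP luciferase sensor, 1500/well, preloaded 2 h with 2% GloSensor reagent, compound 30 min, then 1 nM hNppC for 20 min. Antagonism from luminescence after versus baseline pre-read; LOPAC in 1:5 titrations.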
Chain of Atrial natriuretic peptide receptor 2 (Homo sapiens) (P20594 whole entry, looked up): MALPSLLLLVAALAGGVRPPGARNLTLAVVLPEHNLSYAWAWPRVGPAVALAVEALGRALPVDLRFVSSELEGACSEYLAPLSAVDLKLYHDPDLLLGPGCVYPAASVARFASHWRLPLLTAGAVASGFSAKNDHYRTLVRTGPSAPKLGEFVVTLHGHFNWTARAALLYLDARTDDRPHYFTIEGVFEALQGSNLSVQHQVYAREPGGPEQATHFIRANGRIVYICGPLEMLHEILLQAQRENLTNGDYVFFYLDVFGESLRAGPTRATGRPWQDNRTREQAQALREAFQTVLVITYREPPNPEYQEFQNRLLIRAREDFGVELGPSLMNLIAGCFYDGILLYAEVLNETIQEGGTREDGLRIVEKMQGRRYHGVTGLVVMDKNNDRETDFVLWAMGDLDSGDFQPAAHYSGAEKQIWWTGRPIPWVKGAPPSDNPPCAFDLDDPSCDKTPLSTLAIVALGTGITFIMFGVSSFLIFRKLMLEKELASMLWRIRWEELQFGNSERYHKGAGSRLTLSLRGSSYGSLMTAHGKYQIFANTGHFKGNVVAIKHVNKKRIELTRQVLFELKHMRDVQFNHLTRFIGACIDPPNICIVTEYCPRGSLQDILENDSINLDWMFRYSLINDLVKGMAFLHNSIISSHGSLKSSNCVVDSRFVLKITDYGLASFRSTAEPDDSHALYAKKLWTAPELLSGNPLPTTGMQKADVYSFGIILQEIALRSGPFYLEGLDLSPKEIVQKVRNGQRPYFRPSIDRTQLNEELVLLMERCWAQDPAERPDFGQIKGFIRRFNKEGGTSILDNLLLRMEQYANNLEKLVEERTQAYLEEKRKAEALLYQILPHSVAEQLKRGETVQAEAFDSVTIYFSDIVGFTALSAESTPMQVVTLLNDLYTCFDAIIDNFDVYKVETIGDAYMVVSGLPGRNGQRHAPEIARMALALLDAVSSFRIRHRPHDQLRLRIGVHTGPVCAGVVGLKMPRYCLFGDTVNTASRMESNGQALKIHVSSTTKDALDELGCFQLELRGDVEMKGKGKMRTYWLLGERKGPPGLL

Test [4] in a line: NS1 protein of Zika virus - qHTS assay to identify small molecule inhibitors in human HEK 293 cells (AID 1347053). Further: nearly all actives have a fitted effect of over 55% in size. To be noted: HEK293 ZIKV MR766 infection, NS1 TR-FRET, 24 h; series mostly up to 46.1 µM. In short, it runs like this: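 HEK 293 cells, seeded 20 h at 37 C, were pretreated with compound 1 h, then infected with ZIKV MR766 (MOI = 0.5) for 24 h. NS1 was read by TR-FRET with two anti-NS1 antibodies, normalized to uninfected and infected wells.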
(In general: Quantitative high-throughput screening tests each substance at several concentrations.)

Test [5] addresses T1, Tyrosine-protein phosphatase non-receptor type substrate 1 (Homo sapiens) + Leukocyte surface antigen CD47 (Homo sapiens) (UniProt P78324+Q08722). In words: CD47-SIRPalpha protein protein interaction - LANCE assay qHTS validation (AID 1347057; active means well fitted curve in the direction sought with a large enough effect in the signal ratio, with a control signal flat, not every such curve was filed as active; the % refers to the signal ratio). To be noted: Recombinant CD47-His / biotin-SIRPalpha, TR-FRET ratio; series mostly up to 38.3 µM. An outline of the steps: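 First, His-tagged CD47 and Eu-labelled anti-His antibody met the compound for 30 min; next, site-specifically biotinylated SIRPalpha was added for 30 min; finally streptavidin-APC was added before reading the TR-FRET ratio.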
Background: In TR-FRET formats the signal depends on donor and acceptor labels being close together.

The target of test [6] is T1, Tyrosine-protein phosphatase non-receptor type substrate 1 (Homo sapiens) + Leukocyte surface antigen CD47 (Homo sapiens). Nature of the test: CD47-SIRPalpha protein protein interaction - HTRF assay qHTS validation (AID 1347058; active means well fitted curve in the direction sought with a large enough effect in the signal ratio, not every such curve was filed as active; the % refers to the signal ratio;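 further: recombinant soluble extracellular CD47 with His tag and biotinylated SIRPalpha domains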). To be noted: TR-FRET HTRF CD47-His / biotin-SIRPalpha binding, ratio 665/615; series mostly up to 38.3 µM. In short, it runs like this:
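TR-FRET read (Ch1/Ch2 ratio) of soluble extracellular CD47 and Avi-biotinylated SIRPalpha domains in PBS pH 7.4 with 0.05% IGEPAL; 7-point compound titration. Sequential 30 min room-temperature steps; non-biotinylated SIRPalpha as control inhibitor.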

Test [7] shares this target. Nature of the test: CD47-SIRPalpha protein protein interaction - Alpha assay qHTS validation (AID 1347059).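 Further: bead proximity luminescence from CD47 binding SIRPalpha after compound preincubation with SIRPalpha.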 The note with it: AlphaScreen CD47-His/biotin-SIRPalpha binding, LOPAC; series mostly up to 38.3 µM. In short, it runs like this:
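Biotinylated Avi-tagged SIRPalpha (25 nM) preincubated 30 min with compound, then His-tagged CD47 (12.5 nM) added 30 min; AlphaScreen with Ni-NTA acceptor and streptavidin donor beads. PBS pH 7.4, 0.05% IGEPAL, room temperature; 7-point titrations.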

Test [8] can be described thus: P-glycoprotein substrates identified in KB-8-5-11 adenocarcinoma cell line, qHTS therapeutic library screen (AID 1346987). Further: nearly all actives have a fitted effect of over 65% in size. Further: potency means the concentration at half of the fitted maximal effect. To be noted: KB-8-5-11 (P-gp overexpressing) viability, CellTiter-Glo, 72 h; series mostly up to 44.5 µM. An outline of the steps: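 Steps: plate 500 KB-8-5-11 cells/well in DMEM + 10% FCS (colchicine removed); pin compounds in dose-response; incubate 72 h, 37 degree C, 5% CO2; add CellTiter-Glo, 5 min; read luminescence.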

SMILES strings stand for the structures. Records with an inconclusive call do not appear. Calls of active or inactive are those of the source. Unless noted, the call rests on the fitted dose curve; in most records, active means well fitted curve in the direction sought with a large enough effect; inconclusive means small, poorly fitted or top-dose-only effect, or another doubt; inactive means no such curve, though single readings can be large; an effect the other way counts as inactive or inconclusive.

T1 sequence (P78324 whole entry, looked up): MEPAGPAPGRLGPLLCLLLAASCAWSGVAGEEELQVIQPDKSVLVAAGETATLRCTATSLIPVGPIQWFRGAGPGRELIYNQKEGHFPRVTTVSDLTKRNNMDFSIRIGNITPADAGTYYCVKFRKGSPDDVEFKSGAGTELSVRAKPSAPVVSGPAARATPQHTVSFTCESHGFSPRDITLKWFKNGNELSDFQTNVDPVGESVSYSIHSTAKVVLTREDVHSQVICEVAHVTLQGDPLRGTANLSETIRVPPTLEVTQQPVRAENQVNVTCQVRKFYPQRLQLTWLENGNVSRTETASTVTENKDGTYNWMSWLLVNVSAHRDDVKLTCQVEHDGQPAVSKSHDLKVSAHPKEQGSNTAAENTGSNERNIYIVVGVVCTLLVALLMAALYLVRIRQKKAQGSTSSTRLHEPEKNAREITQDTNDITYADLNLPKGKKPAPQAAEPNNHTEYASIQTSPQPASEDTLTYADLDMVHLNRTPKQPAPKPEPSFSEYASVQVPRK
T1 sequence (Q08722 whole entry, looked up): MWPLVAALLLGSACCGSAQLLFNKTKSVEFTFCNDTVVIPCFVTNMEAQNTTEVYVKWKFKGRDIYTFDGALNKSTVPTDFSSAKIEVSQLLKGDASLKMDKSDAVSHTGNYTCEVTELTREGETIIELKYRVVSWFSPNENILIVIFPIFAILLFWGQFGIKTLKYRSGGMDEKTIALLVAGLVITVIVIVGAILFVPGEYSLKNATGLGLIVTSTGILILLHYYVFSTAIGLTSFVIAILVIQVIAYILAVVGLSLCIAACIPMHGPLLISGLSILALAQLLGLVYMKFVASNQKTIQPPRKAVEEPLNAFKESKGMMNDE
Chain of Atrial natriuretic peptide receptor 1 (Homo sapiens) (P16066 whole entry, looked up): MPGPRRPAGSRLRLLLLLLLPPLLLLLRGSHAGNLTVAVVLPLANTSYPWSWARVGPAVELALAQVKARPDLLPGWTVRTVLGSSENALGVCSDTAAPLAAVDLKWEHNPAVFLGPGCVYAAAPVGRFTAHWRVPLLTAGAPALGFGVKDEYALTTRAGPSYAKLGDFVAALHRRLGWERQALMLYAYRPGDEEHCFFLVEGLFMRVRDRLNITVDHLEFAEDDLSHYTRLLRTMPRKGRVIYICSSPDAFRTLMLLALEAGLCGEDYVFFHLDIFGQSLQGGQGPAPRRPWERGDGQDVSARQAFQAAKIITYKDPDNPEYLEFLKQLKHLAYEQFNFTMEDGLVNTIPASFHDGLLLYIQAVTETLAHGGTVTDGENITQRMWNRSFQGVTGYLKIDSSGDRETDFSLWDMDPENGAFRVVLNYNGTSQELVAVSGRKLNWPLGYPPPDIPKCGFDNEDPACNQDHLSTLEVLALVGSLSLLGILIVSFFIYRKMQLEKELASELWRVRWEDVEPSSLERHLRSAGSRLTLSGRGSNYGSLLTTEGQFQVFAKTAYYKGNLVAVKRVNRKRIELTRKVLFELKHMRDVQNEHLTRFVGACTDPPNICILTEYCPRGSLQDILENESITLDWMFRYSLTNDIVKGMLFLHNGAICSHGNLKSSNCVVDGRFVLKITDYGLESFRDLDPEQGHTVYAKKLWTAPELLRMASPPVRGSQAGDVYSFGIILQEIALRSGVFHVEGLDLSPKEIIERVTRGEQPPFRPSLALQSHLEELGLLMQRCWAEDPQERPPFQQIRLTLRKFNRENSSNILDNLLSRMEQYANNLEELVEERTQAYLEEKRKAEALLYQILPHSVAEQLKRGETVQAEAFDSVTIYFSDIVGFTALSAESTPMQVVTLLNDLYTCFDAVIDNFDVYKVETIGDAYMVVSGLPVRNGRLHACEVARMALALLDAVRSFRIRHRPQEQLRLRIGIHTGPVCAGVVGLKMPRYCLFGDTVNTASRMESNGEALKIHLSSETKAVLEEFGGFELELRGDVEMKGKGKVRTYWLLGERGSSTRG

With `CC(=O)[C@H]1CCC2C3CC[C@H]4C[C@H](O)CC[C@]4(C)C3CC[C@@]21C` (some centres not stated), the Potency entry in test [1], in test [2], in test [3], in test [4] and in test [7] was “inactive” throughout. Moreover, the outcome in test [5] and in test [6] was inactive.
Take `Oc1ccc2c3c1O[C@H]1[C@@H](O)C=C[C@H]4[C@@H](C2)NCC[C@@]341`: the Potency result in test [8] and in test [4] was “inactive” in each case.
As for `O=[N+]([O-])c1c(Cl)c(Cl)cc(Cl)c1Cl`, the Potency result in test [8] and in test [4] was “inactive” in each case.
Consider `C/C=C(/C)C(=O)O[C@H]1C(C)=C2[C@H]([C@@H]1OC(=O)CCCCCCC)[C@@](C)(OC(C)=O)C[C@H](OC(=O)CCC)[C@@]1(O)[C@H]2OC(=O)[C@@]1(C)O`, for which, in test [8], the Potency is 2.06 µM (active). Further, the outcome in test [5] and in test [6] was inactive. For the same compound, the Potency entry in test [7] is “inactive”.
Turning to `O=[N+]([O-])c1cc([N+](=O)[O-])c2ccccc2c1`, the Potency entry in test [8] and in test [4] was “inactive” each time.

The values above are taken from PubChem BioAssay (NCATS).
